# Source: PubChem (National Center for Advancing Translational Sciences (NCATS))
# PKM2 act – activators of human pyruvate kinase M2 | P14618 | purified PKM2, Kinase-Glo ATP luminescence, activation; response scale: 0% is enzyme alone, no compound | Potency, µM (titrated, usually from 57.5 µM), hits mostly activators | actives 0.34% (n = 260,000) | AID 1631; further: nearly all actives have a fitted effect of over 55% in size
#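 hPK-M2, >95% pure; 0.1 mM ADP / 0.5 mM PEP final; imidazole pH7.2 buffer w/ 7 mM MgCl2, 50 mM KCl; 1 h RT; Kinase-Glo lum. Intermediate enzyme activity for dual inhibitor/activator qHTS.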
# TrxR1 substrate – is turned over as a substrate by rat TrxR1; AID 588456; actives 0.01% (n = 390,000); O89049; purified TrxR1 substrate turnover, NADPH consumption readout; Potency, µM (series often up to 114 µM); further: nearly all actives have a fitted effect of over 50% in size
#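 Rat TrxR1, dispensed at 90 nM, was prereduced with 400 uM NADPH (final) for 5 min at ~22 deg C, then incubated with compound 15 min before 400 uM selenite. A first-read NADPH fluorescence drop versus no-compound background flagged substrates.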
# TrxR1 inh – rat TrxR1 inhibition. O89049. recombinant rTrxR1, NADPH fluorescence consumption, selenite substrate. Potency, µM (top dose mostly 114 µM), actives largely listed as inhibitors. actives 1% (n = 390,000); further: nearly all actives have a fitted effect of over 65% in size
#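 Rat TrxR1 (90 nM in the dispensed reagent) was pre-reduced with 400 uM NADPH for 5 min at room temperature, then incubated with compound for 15 min. After 400 uM selenite was added, NADPH fluorescence (Ex 340/Em 450 nm) was followed for 8 min.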
# PI4K2A block – blocks human PI4K2A kinase activity; Q9BTU6; purified PI4K2A, ADP-Glo luminescence, 1 h; active compounds read low; activity change, negative = inhibition, % at 76.9 µM; actives 0.13% (n = 420,000); AID 1346378; in the data active means activity change below about -50%; inconclusive means mostly about -30% to -49%
# Target sequence (Q9BTU6 whole entry, looked up): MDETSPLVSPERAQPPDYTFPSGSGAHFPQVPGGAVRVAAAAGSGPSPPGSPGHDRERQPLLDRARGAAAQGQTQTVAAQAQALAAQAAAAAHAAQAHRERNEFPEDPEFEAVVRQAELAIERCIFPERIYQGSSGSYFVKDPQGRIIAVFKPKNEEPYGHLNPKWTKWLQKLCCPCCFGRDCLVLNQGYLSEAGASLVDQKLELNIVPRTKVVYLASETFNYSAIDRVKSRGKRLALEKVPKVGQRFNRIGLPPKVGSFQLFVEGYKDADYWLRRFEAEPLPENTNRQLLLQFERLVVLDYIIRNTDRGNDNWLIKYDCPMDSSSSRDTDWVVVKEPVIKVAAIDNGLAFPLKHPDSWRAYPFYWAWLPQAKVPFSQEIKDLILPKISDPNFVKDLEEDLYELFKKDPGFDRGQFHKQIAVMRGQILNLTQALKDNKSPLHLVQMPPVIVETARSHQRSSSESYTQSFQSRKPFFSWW
#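 Compounds are screened against recombinant PI4K2A using PI as substrate and ATP, the latter dispensed at 300 microM. Reactions run one hour at ambient temperature before ADP-Glo detection; full inhibition defined by wells lacking enzyme.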
# GALK inhibitor – inhibitors of human galactokinase | Purified GALK, Kinase-Glo residual ATP luminescence | actives 0.007% (n = 270,000) | P51570 | AID 1868 | Potency, µM (highest dose often 57.5 µM), hits mostly inhibitors
#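 Luminescence from leftover ATP (Ultra-Glo luciferase/luciferin) served as read-out after a 1 h room-temperature reaction of 5 nM GALK with 35 uM ATP and 100 uM galactose.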
# Hits are given with their value; i = inactive; ? = inconclusive; nt = no result given; [ ] = another dose, or the depositor's remark. An excerpt weighted towards active compounds, which were near 1.2% of everything screened. Unless noted, the call rests on the fitted dose curve; in most records, active means well fitted curve in the direction sought with a large enough effect; inconclusive means small, poorly fitted or top-dose-only effect, or another doubt; inactive means no such curve, though single readings can be large; an effect the other way counts as inactive or inconclusive.
SMILES,PKM2 act,TrxR1 substrate,TrxR1 inh,PI4K2A block,GALK inhibitor
CCCCn1c(N)c(C(=S)NC(=O)CC(C)(C)C)c(=O)n(C)c1=O,i,i,39.8µM,i,i
CC(C)c1nnc(NC(=O)c2nc(S(=O)(=O)Cc3ccccc3F)ncc2Cl)s1,nt,i,50µM,i,i
COC(=O)c1c(NC(=O)CCCOc2ccc(C)cc2)sc2c1C(C(=O)OC)CC2 (stereo unspecified),nt,i,i,i,nt
O=S(=O)(Nc1nccs1)c1ccc(NS(=O)(=O)c2cccs2)cc1,4.47µM,i[0.457 µM],i,i,i
COc1ccc([C@]23Cc4cc(OC)c(OC)cc4C(O2)c2c(cc(C)n(Cc4ccccc4)c2=O)O3)cc1,i[11.5 µM],nt,nt,nt,nt
COc1cccc(C(c2c(C)[nH]n(-c3ccccc3)c2=O)c2c(C)[nH]n(-c3ccccc3)c2=O)c1O,i,i,?,-51.0,i
O=C(CCl)Nc1cccc(S(=O)(=O)NC2=NCCCCC2)c1,nt,i,17.8µM,i,nt
COc1cc(NS(=O)(=O)c2cc3[nH]c(=O)c(=O)[nH]c3cc2C)cc(OC)c1OC,7.1µM,i,i,i,nt
Cn1cnc([N+](=O)[O-])c1Oc1ccccc1,i,i,44.7µM,i,i
Cn1c(=O)n(C)c2cc(NC(=O)c3ccccc3[N+](=O)[O-])c(Br)cc21,7.9µM,i,i,i,i
COc1ccc(Br)cc1CNCc1c(C(=O)O)c(C)n(Cc2ccccc2C)c1C,nt,i,i,i,nt
CN1c2cccc3cccc(c23)N(C)C1(C)C,i,i,i,i,i
O=C(Nc1nc2ccccc2[nH]1)c1ccccc1F,i,i,i,-79.9,i
CC(CCc1ccccc1)NC(=O)COC(=O)c1ccc([N+](=O)[O-])cc1 (stereo unspecified),nt,i,i,i,i
CN(Cc1ccccc1)C(=O)c1nc[nH]c1C(=O)N1CCc2ccccc2C1,nt,i,40µM,i,nt
CNCc1cc2ccc(C)cc2[nH]c1=O,i,i,25.1µM,i,i
Cc1ccc(CNC(=O)CCS(=O)(=O)c2ccc(Br)s2)o1,i,i,8.9µM,i,i
O=C1NC(Cc2ccccc2)C(=O)N1Cc1ccccc1 (stereo unspecified),nt,i,i,i,nt
Cc1ccc(-c2cc(-c3ccc(C)o3)nc(N)c2C#N)cc1,?,i,50.1µM,i,i
CC(C)(O)C#Cc1ccc(C(=O)N2CCCC(CNS(=O)(=O)c3cccs3)C2)o1 (stereo unspecified),nt,i,13µM,i,i
COc1ccc(NC(=O)CCCS(=O)(=O)c2nc(-c3ccc(OC)c(OC)c3)cc(C(F)(F)F)n2)cc1OC,nt,i,25µM,i,nt
CC(C(Sc1ccccc1N)c1ccccc1)[N+](=O)[O-] (stereo unspecified),i,i,6.3µM,i,i
COc1ccccc1N1C(=O)C=C(Sc2nc(C)cc(C)n2)C1=O,?,i[11.4 µM],2.8µM,i,i
CCCS(=O)(=O)c1nc(S(=O)(=O)c2ccc(C)cc2)c(NCc2ccccn2)s1,i,i,20µM,i,i
O=S(=O)(NCCNc1nccc(C(F)(F)F)n1)c1ccccc1,17.8µM,i,i,i,i
SMILES,PKM2 act,TrxR1 substrate,TrxR1 inh,PI4K2A block,GALK inhibitor
Cc1nc2ccc(S(=O)(=O)NCC(=O)NCc3ccccc3C)cc2s1,nt,nt,nt,i,nt
COc1cccc(C2c3c(-c4ccccc4O)n[nH]c3C(=O)N2CCc2ccc(OC)c(OC)c2)c1 (stereo unspecified),nt,i,i,i,nt
O=C(CCl)N(CCc1ccccc1)CCc1ccccc1,i,i,11µM,i,i
CCOc1cc(/C=C2\CCCc3c2nc2ccccc2c3C(=O)O)ccc1OC,i,i,79µM,i,i
COc1cccc(C(=O)C(C#N)=C(SC)SC)c1,?,i,20µM,i,i
O=C(O)Cn1c(=O)n(Cc2ccc(Br)cc2F)c(=O)c2ccc(Cl)cc21,nt,nt,nt,i,nt
CC(=O)N1N=C(c2cccc(NS(C)(=O)=O)c2)CC1c1cccs1 (stereo unspecified),?,i,i,i,i
O=C1c2ccccc2NC(c2cccc([N+](=O)[O-])c2)N1O (stereo unspecified),nt,i,i,i,i
O=C1c2ccccc2NC(c2ccc(Br)o2)N1O (stereo unspecified),nt,i,?,i,nt
Nc1cc(OC(=O)c2cccs2)nn1S(=O)(=O)c1ccc(F)cc1,i,i,79.4µM,i,i
COc1ccc(Cn2c(C)nc3c(c2=O)c2nc4ccccc4nc2n3Cc2ccco2)cc1,nt,i,i,i,nt
Cc1ccc2c(=O)cc(CSc3ncn[nH]3)[nH]c2c1C,nt,i,i,i,nt
COc1ccc(NC(=O)NNC(=O)CCn2nc(C)c([N+](=O)[O-])c2C)cc1OC,nt,nt,nt,i,nt
CC(C)CN(Cc1c(O)ccc2ccccc12)CC(C)C,i,i,i,i,i
COc1cc(N/N=C/c2ccc(N(C)C)cc2)ncn1,i,i,i[0.0914 µM],-52.9,i
CCOC(=O)[C@]12CCCC=C1N(CCCOC)C(=O)[C@@H]2CC(=O)NCCCCc1ccccc1,nt,nt,nt,i,nt
O=C(CCl)N(c1ccccc1)c1ccccc1,i,i,?,i,i
Cc1ccc(N2C(=O)C3C4C=CC(CNC(=S)N5CCN(c6cccc(C)c6)C(C)C5)(O4)C3C2=O)cc1 (stereo unspecified),?,i,16µM,i,i
CCOc1ccc(C(=O)N2CCN(Cc3cc(=O)n4nc(-c5ccccc5Cl)sc4n3)CC2)cc1,nt,i,i,i,nt
CCS(=O)(=O)c1ncc(Cl)c(C(=O)Nc2ccc(S(=O)(=O)N3CCCC(C)C3)cc2)n1 (stereo unspecified),?,i,2.51µM,i,i
CCN1CCN(C(=O)Cn2ncc3c4ccccc4n(Cc4ccccc4F)c3c2=O)CC1,nt,i,i,i,nt
Cc1nn(S(=O)(=O)c2cccs2)c(C)c1Sc1ccccc1,16µM,nt,nt,nt,i
CC(C)(C)c1ccc(C(=O)Nc2cc(Cl)ccc2-c2nn[nH]n2)cc1,nt,nt,nt,i,nt
FC(F)(F)C1=Nc2cccc3cccc(c23)N1,nt,i,39.8µM,-64.3,nt
O=C(CSc1nc2ccccc2n1Cc1ccccc1Cl)N/N=C/c1ccccc1C(=O)O,25.1µM,i,i,i,i
SMILES,PKM2 act,TrxR1 substrate,TrxR1 inh,PI4K2A block,GALK inhibitor
NS(=O)(=O)c1cc(C(=O)OCC(=O)Nc2ccc(Cl)cc2[N+](=O)[O-])ccc1Cl,i,i,i,i,i
CCOc1ccc(-n2c(SCC(=O)Nc3ccccc3-c3ccccc3)nnc2-c2cccs2)cc1,nt,nt,nt,i,nt
CCC(O)(CC)C(=O)NN(C(=O)CCl)c1ccccc1,i,i,?,i,i
CCOC(=O)C1CCN(C(=O)CS(=O)Cc2nc(-c3ccc(C)cc3)oc2C)CC1 (stereo unspecified),i,i,14µM,i,i
CCn1nc(C)cc1C(=O)Sc1cccc(Br)c1,i,i,7.9µM,i,i
COc1ccc(C2=NN(c3ccccc3)C(=O)/C2=C\c2ccc(O)c(OC)c2)cc1,i,i,?,i,i
CC(C)Oc1ccc(C(=O)Nc2nc3ccccc3[nH]2)cc1,i,i,i,-56.0,i
CCN(CC)C(NC(=O)Cc1ccccc1)C(Cl)(Cl)Cl (stereo unspecified),i,i,7.9µM,i,i
O=C(CCCc1ccccc1)NCCc1ccccc1,i,i,i,i,i
